PubChem BioAssay
Active and inactive are the calls of the source.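 How the source made its calls, unless noted: active means inhibition of the reporter signal at or above 50%; inactive means inhibition below 50%.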

assay: inhibitors of Sendai virus-induced IRF3 signaling, primary screen, TLR/RLR signaling modifier project, cell-based, Sendai virus stimulus, luciferase, 10K MLSCN set (AID 602276;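 active means inhibition at or above 50% at 10 µM; inactive means inhibition below 50%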;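 further: firefly luciferase from ISG56 promoter only with Renilla not read in this screen; 0% = Sendai virus plus DMSO and 100% = medium plus DMSO without virus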); details: HEK293 RL24 IRF3 luciferase reporter, at 10 µM, stronger effect = higher value

| SMILES | inhibition |
| --- | --- |
| COC(=O)C1C2C=CC3(CN(CC4CCCO4)C(=O)C13)O2 (stereo not given) | 5.61% (inactive) |
| N#Cc1c(-c2ccc3c(c2)OCO3)csc1N | -35.4% (inactive) |
| CCN(CC(=O)Nc1ccc2c(c1)CCC2)Cc1nc2ccccc2c(=O)[nH]1 | 13.7% (inactive) |
| O=C(Nc1ccncc1)c1cc2ccccc2o1 | -36.5% (inactive) |
| COc1cc(C(=O)NCC(=O)OCC(=O)c2ccc[nH]2)cc(OC)c1OC | 13.9% (inactive) |
| Cc1cc(C(=O)COC(=O)CCc2nc3ccccc3s2)c(C)n1C | 16.3% (inactive) |
| O=C1c2ccccc2C(=O)N1c1cccc(-c2nc3ccccc3o2)c1 | 2.66% (inactive) |
| Cc1ccc2[nH]c3c(c2c1)CN(C(=O)CN1CCN(c2cccc(C)c2C)CC1)CC3 | 22.6% (inactive) |
| CN(CCNC(=O)c1ccc(N2CCCC2=O)cc1)CCc1ccccc1 | 6.9% (inactive) |
| Cc1cccc(-n2ncc3c(NCc4cccs4)ncnc32)c1 | -36.3% (inactive) |
| COc1ccccc1C1N(c2ccc(F)cc2)C(=O)C2CCCN21 (stereo not given) | 9.07% (inactive) |
| COCC(=O)n1nc(NCc2ccc(OC)cc2)nc1NCc1ccc(OC)cc1 | 10.6% (inactive) |
| O=C(CSc1nc2ccccc2o1)N1CCN(C(=O)c2ccco2)CC1 | 3.77% (inactive) |
| Cc1nn(Cc2ccccc2)c(C)c1NC(=O)c1cc(-c2ccco2)on1 | 9.89% (inactive) |
| O=C(COc1ccc(F)cc1)Nc1ccc(-n2cnnn2)cc1 | 8.39% (inactive) |
| Cc1cc(NC(=O)CSc2nc3c(c(-c4cccnc4)c2C#N)CCC3)no1 | 0.978% (inactive) |
| O=C1C2CCCN2C(c2ccccc2)N1c1ccc(Cl)cc1 (stereo not given) | 31.4% (inactive) |
| COC(=O)c1ccccc1NC(=O)CN1CCC(n2nnc3cc(F)ccc32)CC1 | 15.8% (inactive) |
| Cc1nn(-c2ccccc2)c2[nH]c(C(F)(F)F)cc(=O)c12 | 5.93% (inactive) |
| Cc1ccc(S(=O)(=O)N2CCN(C(=O)N3CCOCC3)C2C)cc1 (stereo not given) | 11.8% (inactive) |

| SMILES | inhibition |
| --- | --- |
| O=C(CCC(=O)OCC(=O)c1ccccc1)NC1CCCCC1 | -0.183% (inactive) |
| COc1cccc(Nc2nnc(SCC(=O)N3CC(C)OC(C)C3)s2)c1 (stereo not given) | -1.41% (inactive) |
| O=C(NCc1ccco1)c1cccc(S(=O)(=O)N2CCCCC2)c1 | -13.9% (inactive) |
| CSc1ccc(-c2cc(=O)c3ccccc3o2)cc1 | -21% (inactive) |
| CCN(CC)C(c1ccc(C)cc1)c1nnnn1C1CCCCC1 (stereo not given) | 16.7% (inactive) |
| Cc1nonc1NC(=O)c1ccccc1Br | 12% (inactive) |
| Cc1cc(NC(=O)Cc2c(F)cccc2Cl)no1 | 14.4% (inactive) |
| Cc1cc(C)nc(SCc2nnc(SCC(=O)Nc3ncc(C)s3)n2Cc2ccco2)n1 | 8.75% (inactive) |
| CSc1ccccc1NC(=O)CN(c1ccccc1)S(=O)(=O)N(C)C | 15.6% (inactive) |
| Cc1cc(NC(=O)C(C)(C)C)no1 | 16.1% (inactive) |
| O=C(c1nn2cccnc2c1Cl)N1CCN(c2ccccc2)CC1 | 11.4% (inactive) |
| Cc1ccc(NC(=O)COC(=O)c2ccn(C)n2)cc1 | 17.1% (inactive) |
| COCCCN1C(=O)C(O)=C(C(C)=O)C1c1ccccn1 (stereo not given) | 12.4% (inactive) |
| CN(C)c1nc(Oc2ccc(N)cc2)nc(N(C)C)n1 | -1.54% (inactive) |
| CC(=O)NCCc1ccc(S(=O)(=O)NCc2ccc3c(c2)OCO3)cc1 | 4.45% (inactive) |
| N#Cc1c(N)oc(-c2cccs2)c1-c1cccs1 | -45.9% (inactive) |
| O=c1c2cnn(-c3ccccc3)c2ncn1/N=C/c1ccncc1 | 11.6% (inactive) |
| Cc1c(Cl)cccc1NC(=O)CCN1CCCCCC1 | 13.4% (inactive) |
| CCNc1ccc(S(=O)(=O)C(F)(F)F)cc1NC(=O)C12CCC(CC1)C2 | -90% (inactive) |
| O=C(CSc1n[nH]c(=O)[nH]c1=O)c1ccccc1 | 1.37% (inactive) |

assay: inhibitors of poly I:C-induced TLR3 signaling, primary screen, cell-based, poly I:C stimulus, luciferase, 10K MLSCN set (AID 602277); details: HEK293-TLR3 RL24 IRF3 luciferase reporter, at 10 µM, stronger effect = higher value

| SMILES | inhibition |
| --- | --- |
| COC(=O)C1C2C=CC3(CN(CC4CCCO4)C(=O)C13)O2 (stereo not given) | 11.6% (inactive) |
| N#Cc1c(-c2ccc3c(c2)OCO3)csc1N | -84.4% (inactive) |
| CCN(CC(=O)Nc1ccc2c(c1)CCC2)Cc1nc2ccccc2c(=O)[nH]1 | 14.8% (inactive) |
| O=C(Nc1ccncc1)c1cc2ccccc2o1 | -115% (inactive) |
| COc1cc(C(=O)NCC(=O)OCC(=O)c2ccc[nH]2)cc(OC)c1OC | 16.7% (inactive) |
| Cc1cc(C(=O)COC(=O)CCc2nc3ccccc3s2)c(C)n1C | 7.6% (inactive) |
| O=C1c2ccccc2C(=O)N1c1cccc(-c2nc3ccccc3o2)c1 | 4.23% (inactive) |
| Cc1ccc2[nH]c3c(c2c1)CN(C(=O)CN1CCN(c2cccc(C)c2C)CC1)CC3 | 24.6% (inactive) |
| CN(CCNC(=O)c1ccc(N2CCCC2=O)cc1)CCc1ccccc1 | 10.4% (inactive) |
| Cc1cccc(-n2ncc3c(NCc4cccs4)ncnc32)c1 | -95% (inactive) |
| COc1ccccc1C1N(c2ccc(F)cc2)C(=O)C2CCCN21 (stereo not given) | 14.8% (inactive) |
| COCC(=O)n1nc(NCc2ccc(OC)cc2)nc1NCc1ccc(OC)cc1 | 8.87% (inactive) |
| O=C(CSc1nc2ccccc2o1)N1CCN(C(=O)c2ccco2)CC1 | 3.76% (inactive) |
| Cc1nn(Cc2ccccc2)c(C)c1NC(=O)c1cc(-c2ccco2)on1 | 12.8% (inactive) |
| O=C(COc1ccc(F)cc1)Nc1ccc(-n2cnnn2)cc1 | 1.26% (inactive) |
| Cc1cc(NC(=O)CSc2nc3c(c(-c4cccnc4)c2C#N)CCC3)no1 | -3.11% (inactive) |
| O=C1C2CCCN2C(c2ccccc2)N1c1ccc(Cl)cc1 (stereo not given) | -130% (inactive) |
| COC(=O)c1ccccc1NC(=O)CN1CCC(n2nnc3cc(F)ccc32)CC1 | 25.9% (inactive) |
| Cc1nn(-c2ccccc2)c2[nH]c(C(F)(F)F)cc(=O)c12 | -1.53% (inactive) |
| Cc1ccc(S(=O)(=O)N2CCN(C(=O)N3CCOCC3)C2C)cc1 (stereo not given) | 45.8% (inactive) |

| SMILES | inhibition |
| --- | --- |
| O=C(CCC(=O)OCC(=O)c1ccccc1)NC1CCCCC1 | 97.3% (active) |
| COc1cccc(Nc2nnc(SCC(=O)N3CC(C)OC(C)C3)s2)c1 (stereo not given) | -10% (inactive) |
| O=C(NCc1ccco1)c1cccc(S(=O)(=O)N2CCCCC2)c1 | -7.47% (inactive) |
| CSc1ccc(-c2cc(=O)c3ccccc3o2)cc1 | -41.6% (inactive) |
| CCN(CC)C(c1ccc(C)cc1)c1nnnn1C1CCCCC1 (stereo not given) | 25.8% (inactive) |
| Cc1nonc1NC(=O)c1ccccc1Br | 22.4% (inactive) |
| Cc1cc(NC(=O)Cc2c(F)cccc2Cl)no1 | 19.6% (inactive) |
| Cc1cc(C)nc(SCc2nnc(SCC(=O)Nc3ncc(C)s3)n2Cc2ccco2)n1 | 11.7% (inactive) |
| CSc1ccccc1NC(=O)CN(c1ccccc1)S(=O)(=O)N(C)C | 20.5% (inactive) |
| Cc1cc(NC(=O)C(C)(C)C)no1 | 20.8% (inactive) |
| O=C(c1nn2cccnc2c1Cl)N1CCN(c2ccccc2)CC1 | 1.58% (inactive) |
| Cc1ccc(NC(=O)COC(=O)c2ccn(C)n2)cc1 | 22.3% (inactive) |
| COCCCN1C(=O)C(O)=C(C(C)=O)C1c1ccccn1 (stereo not given) | 14.4% (inactive) |
| CN(C)c1nc(Oc2ccc(N)cc2)nc(N(C)C)n1 | -2.53% (inactive) |
| CC(=O)NCCc1ccc(S(=O)(=O)NCc2ccc3c(c2)OCO3)cc1 | 2.38% (inactive) |
| N#Cc1c(N)oc(-c2cccs2)c1-c1cccs1 | 50.6% (active) |
| O=c1c2cnn(-c3ccccc3)c2ncn1/N=C/c1ccncc1 | 11.3% (inactive) |
| Cc1c(Cl)cccc1NC(=O)CCN1CCCCCC1 | 20.3% (inactive) |
| CCNc1ccc(S(=O)(=O)C(F)(F)F)cc1NC(=O)C12CCC(CC1)C2 | 99.7% (active) |
| O=C(CSc1n[nH]c(=O)[nH]c1=O)c1ccccc1 | 0.379% (inactive) |
